Set-up in all cases: scale not given: direction of the effect not stated beside the values
The target of assay [1] is Protein translocase subunit SecA (Escherichia coli (strain K12)) (UniProt P10408). Put plainly: Assay to Identify E. coli SecA ATPase Inhibitors. In kind it is functional. As to conditions: 30 µM.
Assay [2] deals with T1, Ubiquitin-activating enzyme e1, putative (Leishmania donovani (strain BPK282A1)) (UniProt E9BSI1).
T1 sequence (whole entry): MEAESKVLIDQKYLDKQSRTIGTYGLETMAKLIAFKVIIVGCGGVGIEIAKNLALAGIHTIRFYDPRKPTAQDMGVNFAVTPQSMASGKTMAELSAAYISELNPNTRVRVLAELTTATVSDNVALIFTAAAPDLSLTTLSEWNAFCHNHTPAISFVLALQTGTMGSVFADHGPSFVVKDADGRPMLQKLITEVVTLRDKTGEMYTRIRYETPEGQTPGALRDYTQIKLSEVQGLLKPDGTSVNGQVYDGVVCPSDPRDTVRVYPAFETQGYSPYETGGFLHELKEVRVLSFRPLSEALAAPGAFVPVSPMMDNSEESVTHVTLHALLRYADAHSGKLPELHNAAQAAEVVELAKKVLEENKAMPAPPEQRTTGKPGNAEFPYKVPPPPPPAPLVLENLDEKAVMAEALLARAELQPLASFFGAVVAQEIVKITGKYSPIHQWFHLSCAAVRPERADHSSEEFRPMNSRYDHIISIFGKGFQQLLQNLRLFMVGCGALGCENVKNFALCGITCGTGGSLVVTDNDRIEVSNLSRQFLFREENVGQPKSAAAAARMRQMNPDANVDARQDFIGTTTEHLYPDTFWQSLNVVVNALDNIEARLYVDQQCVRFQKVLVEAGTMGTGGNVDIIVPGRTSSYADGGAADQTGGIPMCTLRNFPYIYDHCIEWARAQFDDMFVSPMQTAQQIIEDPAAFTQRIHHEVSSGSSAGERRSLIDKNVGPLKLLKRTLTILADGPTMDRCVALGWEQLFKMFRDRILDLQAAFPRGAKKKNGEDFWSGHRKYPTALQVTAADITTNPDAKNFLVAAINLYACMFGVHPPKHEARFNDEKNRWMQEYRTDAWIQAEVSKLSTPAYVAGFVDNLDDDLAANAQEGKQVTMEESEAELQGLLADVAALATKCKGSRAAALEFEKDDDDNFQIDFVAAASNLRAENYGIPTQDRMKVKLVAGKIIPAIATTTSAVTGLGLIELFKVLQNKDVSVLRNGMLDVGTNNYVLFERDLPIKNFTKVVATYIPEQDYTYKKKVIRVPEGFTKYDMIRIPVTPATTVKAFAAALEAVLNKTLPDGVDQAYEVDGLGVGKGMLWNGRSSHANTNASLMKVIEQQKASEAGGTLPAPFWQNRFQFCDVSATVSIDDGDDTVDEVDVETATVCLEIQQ
Put plainly: Leishmania donovani Ubiquitin Activating Enzyme (LdE1). In kind it is functional. The conditions noted are these: 30 µM.

Assay [3] concerns the target Sialic acid-binding Ig-like lectin 9 (Homo sapiens) (UniProt Q9Y336). Put plainly: Hs-Siglec9 ALPHAscreen SOP 20170721. As to conditions: 10 µM. For orientation: In Alpha technology, singlet oxygen from a donor bead excites a nearby acceptor bead.
A further assay deals with Trypanosoma cruzi. Put plainly: Trypanosoma cruzi phosphomannomutase and mannose-1-phosphate guanylyltransferase assay. In kind it is functional. As to conditions: 10 µM.
In assay [4] the target is T2, Arginase-2, mitochondrial (Homo sapiens) (UniProt P78540).
T2 sequence (whole entry): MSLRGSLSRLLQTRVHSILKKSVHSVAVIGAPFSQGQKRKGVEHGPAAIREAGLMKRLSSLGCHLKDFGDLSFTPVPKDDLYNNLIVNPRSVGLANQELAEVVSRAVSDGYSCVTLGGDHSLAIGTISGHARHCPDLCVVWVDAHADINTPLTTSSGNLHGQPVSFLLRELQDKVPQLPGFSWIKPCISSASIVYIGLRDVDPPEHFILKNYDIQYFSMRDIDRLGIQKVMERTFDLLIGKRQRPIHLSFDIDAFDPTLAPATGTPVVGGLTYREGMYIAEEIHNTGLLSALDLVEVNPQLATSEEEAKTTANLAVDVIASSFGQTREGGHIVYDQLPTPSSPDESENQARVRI
Put plainly: in vitro enzyme assay to detect the production of urea directly proportional to the activity of Arginase II. Note: in the data most compounds retested in dose-response had high values. In kind it is functional. As to conditions: 33.3 µM.

The target in assay [5] is T3, Proteasome subunit beta (Trypanosoma cruzi) (UniProt O96673).
T3 sequence (whole entry): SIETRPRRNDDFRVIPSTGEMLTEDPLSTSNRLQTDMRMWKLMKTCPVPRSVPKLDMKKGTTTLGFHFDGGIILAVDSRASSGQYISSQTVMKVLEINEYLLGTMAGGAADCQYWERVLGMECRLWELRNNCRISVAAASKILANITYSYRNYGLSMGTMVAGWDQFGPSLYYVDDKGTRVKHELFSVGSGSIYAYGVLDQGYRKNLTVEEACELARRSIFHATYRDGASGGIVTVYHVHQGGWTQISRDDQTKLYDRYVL
Put plainly: Trypanosoma cruzi proteasome chymotrypsin-like activity (TcProtChymo) assay. Note: in the data most compounds retested in dose-response had high values. Type of assay: functional. As to conditions: 9.37 µM.

The species named for a further assay is Homo sapiens. Put plainly: To identify inhibition of the IFN signalling (Jak-Stat) pathway via expression of an eGFP reporter gene under the control of an IFN-stimulated response element (ISRE) containing MxA promoter. In kind it is functional. The conditions noted are these: 30 µM. A general note: A reporter such as luciferase makes a cellular process visible.

Assay [6] has as its target T4, Tyrosyl-tRNA synthetase, putative (Trypanosoma cruzi (strain CL Brener)) (UniProt Q4DSP6).
T4 sequence (whole entry): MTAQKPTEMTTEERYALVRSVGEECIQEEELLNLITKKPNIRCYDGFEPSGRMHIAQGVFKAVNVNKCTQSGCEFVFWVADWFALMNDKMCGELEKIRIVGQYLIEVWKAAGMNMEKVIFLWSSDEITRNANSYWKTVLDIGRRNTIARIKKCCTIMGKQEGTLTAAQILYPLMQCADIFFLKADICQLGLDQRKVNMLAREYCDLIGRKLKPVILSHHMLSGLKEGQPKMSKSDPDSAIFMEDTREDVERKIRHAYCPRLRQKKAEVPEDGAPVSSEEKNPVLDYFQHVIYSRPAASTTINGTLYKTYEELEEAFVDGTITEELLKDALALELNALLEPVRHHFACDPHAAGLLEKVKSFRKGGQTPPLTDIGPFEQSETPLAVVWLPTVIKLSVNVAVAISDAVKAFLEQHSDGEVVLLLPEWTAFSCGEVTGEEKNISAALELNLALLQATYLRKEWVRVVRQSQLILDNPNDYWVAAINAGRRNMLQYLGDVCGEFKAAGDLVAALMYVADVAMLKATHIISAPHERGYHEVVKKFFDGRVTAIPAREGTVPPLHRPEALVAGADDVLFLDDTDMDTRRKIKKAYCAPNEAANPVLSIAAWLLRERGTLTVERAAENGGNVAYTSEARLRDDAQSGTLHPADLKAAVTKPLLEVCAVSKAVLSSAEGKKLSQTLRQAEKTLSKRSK
In words: Trypanosoma cruzi tyrosyl tRNA synthetase (TcYRS) _High Tyrosine SOP. Note: in the data most compounds retested in dose-response had high values. In kind it is functional. The conditions noted are these: 30 µM.

The target of assay [7] is T4, Tyrosyl-tRNA synthetase, putative (Trypanosoma cruzi (strain CL Brener)). In words: Trypanosoma cruzi tyrosyl tRNA synthetase (TcYRS) SOP. Type of assay: functional. The conditions noted are these: 30 µM.
Assay [8] addresses Chromo domain-containing protein 1 (Saccharomyces cerevisiae (strain ATCC 204508 / S288c) (Baker's yeast)) (UniProt P32657). Put plainly: ScCHD-1 Enzyme Inhibition Assay. Note: in the data most compounds retested in dose-response had high values. The conditions noted are these: 30 µM. In kind it is functional.

The structures appear in SMILES notation. For part of these data: Results with a measured potency or affinity are listed apart.

Chain of Sialic acid-binding Ig-like lectin 9 (Homo sapiens) (Q9Y336 whole entry): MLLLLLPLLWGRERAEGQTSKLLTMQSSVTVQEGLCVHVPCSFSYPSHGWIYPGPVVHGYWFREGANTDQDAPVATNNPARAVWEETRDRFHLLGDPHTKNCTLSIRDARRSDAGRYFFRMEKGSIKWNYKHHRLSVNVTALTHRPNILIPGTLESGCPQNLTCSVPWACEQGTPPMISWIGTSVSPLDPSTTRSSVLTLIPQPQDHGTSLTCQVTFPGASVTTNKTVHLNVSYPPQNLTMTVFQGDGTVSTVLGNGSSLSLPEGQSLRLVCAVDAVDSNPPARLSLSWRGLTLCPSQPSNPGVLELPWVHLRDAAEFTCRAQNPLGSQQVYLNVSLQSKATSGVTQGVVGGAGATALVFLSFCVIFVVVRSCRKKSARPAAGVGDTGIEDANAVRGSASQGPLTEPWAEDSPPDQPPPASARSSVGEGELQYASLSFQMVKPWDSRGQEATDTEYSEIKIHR
Chain of Protein translocase subunit SecA (Escherichia coli (strain K12)) (P10408 whole entry): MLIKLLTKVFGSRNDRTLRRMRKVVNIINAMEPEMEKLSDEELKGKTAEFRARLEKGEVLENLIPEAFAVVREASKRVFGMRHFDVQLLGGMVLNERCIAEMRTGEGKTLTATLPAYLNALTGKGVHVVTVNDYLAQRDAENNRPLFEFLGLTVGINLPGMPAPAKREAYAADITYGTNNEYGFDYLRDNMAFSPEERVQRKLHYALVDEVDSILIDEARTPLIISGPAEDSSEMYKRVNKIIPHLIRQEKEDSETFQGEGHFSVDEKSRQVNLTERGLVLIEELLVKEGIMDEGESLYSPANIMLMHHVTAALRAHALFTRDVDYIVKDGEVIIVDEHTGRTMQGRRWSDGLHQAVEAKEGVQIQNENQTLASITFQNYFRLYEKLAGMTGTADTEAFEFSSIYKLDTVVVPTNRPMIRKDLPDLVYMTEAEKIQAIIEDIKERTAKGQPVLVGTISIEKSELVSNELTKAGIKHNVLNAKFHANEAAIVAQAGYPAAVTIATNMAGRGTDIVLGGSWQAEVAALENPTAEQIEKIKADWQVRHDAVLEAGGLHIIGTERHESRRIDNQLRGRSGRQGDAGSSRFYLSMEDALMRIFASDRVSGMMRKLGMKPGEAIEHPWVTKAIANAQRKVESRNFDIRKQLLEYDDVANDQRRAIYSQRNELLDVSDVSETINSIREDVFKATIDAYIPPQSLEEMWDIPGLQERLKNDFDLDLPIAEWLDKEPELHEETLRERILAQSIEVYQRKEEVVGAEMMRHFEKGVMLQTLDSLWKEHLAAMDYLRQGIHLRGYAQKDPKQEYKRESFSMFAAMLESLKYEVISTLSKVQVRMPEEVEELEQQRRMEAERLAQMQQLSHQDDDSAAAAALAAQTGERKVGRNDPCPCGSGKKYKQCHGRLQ
Chain of Chromo domain-containing protein 1 (Saccharomyces cerevisiae (strain ATCC 204508 / S288c) (Baker's yeast)) (P32657 whole entry, the tested form may be a part): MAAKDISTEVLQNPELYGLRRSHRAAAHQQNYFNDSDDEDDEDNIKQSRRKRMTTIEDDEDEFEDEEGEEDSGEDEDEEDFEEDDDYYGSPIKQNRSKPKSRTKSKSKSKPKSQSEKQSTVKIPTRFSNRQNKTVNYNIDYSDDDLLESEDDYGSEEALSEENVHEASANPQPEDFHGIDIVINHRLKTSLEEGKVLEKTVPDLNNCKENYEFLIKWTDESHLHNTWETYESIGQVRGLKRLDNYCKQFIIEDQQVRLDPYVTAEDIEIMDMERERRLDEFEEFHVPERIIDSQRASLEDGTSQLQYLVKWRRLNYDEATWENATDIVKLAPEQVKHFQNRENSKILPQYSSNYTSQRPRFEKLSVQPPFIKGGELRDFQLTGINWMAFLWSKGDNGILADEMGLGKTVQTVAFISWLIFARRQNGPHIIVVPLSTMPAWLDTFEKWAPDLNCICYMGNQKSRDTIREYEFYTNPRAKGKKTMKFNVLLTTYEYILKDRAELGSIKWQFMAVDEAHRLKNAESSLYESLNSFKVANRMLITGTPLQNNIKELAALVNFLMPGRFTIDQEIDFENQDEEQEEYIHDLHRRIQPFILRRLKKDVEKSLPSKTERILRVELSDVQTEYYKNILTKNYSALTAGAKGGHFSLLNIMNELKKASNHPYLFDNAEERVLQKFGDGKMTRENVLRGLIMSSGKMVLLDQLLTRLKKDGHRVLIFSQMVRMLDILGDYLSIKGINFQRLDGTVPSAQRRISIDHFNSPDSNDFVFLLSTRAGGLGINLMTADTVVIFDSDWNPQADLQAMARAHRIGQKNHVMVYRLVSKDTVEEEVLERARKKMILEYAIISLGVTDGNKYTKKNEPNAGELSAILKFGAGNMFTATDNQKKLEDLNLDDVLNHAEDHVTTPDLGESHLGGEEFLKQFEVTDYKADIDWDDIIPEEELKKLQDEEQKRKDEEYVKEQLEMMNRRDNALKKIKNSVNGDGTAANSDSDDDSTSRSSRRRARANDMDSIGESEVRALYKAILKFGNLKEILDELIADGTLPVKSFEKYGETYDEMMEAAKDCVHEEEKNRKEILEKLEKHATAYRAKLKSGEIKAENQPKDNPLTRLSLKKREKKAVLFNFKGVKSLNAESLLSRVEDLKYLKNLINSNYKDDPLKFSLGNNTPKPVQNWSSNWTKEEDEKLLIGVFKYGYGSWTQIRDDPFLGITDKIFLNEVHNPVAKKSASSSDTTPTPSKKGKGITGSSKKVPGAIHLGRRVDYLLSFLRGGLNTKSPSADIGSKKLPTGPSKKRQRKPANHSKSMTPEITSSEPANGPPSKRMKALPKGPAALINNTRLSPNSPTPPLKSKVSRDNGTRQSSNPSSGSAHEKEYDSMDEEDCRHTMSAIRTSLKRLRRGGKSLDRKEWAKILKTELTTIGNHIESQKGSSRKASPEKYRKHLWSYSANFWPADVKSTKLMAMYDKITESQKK

For the molecule `Cc1cc(C)n(CCC(=O)N2CCCC(n3cncn3)C2)n1` (stereo not given), the Percent Effect was -6.39% in assay [1]; 10.7% in assay [2]; 6.15% in assay [3]; 2.01% in the assay on Trypanosoma cruzi; -3.99% in assay [4]; 5.68% in assay [5]. Besides, the Percent Effect in the assay filed under Homo sapiens is -5.14%; in assay [6], 5.79%; in assay [7], 15.4%; in [8], -9.86%.
On to `NC(=O)NC(=O)CCN1CCCN(c2nccs2)CC1`, for which the Percent Effect in assay [1] is -0.41%; in assay [2], 10.7%; in assay [3], -0.94%; with Trypanosoma cruzi it was -4.02%; in assay [4], 3.1%; in [5] it was 9.41%. Moreover, the Percent Effect is 13.6% in the assay filed under Homo sapiens, 7.89% in assay [6], 10.3% in assay [7] and -7.5% in [8].
For the molecule `O=C1C[C@H]2[C@@H](CCN2C(=O)Cc2cccs2)N1Cc1cccnc1`, the Percent Effect in assay [1] is -6.6%; in assay [2], 9.09%; in [3], -0.0705%; with Trypanosoma cruzi, -1.31%; in assay [4], -4.11%; in assay [5] it was 13.7%. Also, the Percent Effect is 8.33% in the assay listed under Homo sapiens, 6.76% in assay [6], 7.5% in [7] and -3.4% in [8].
For `COC(=O)N1C[C@H]2CC[C@@H]1CN(Cc1cscn1)C2`, the Percent Effect in assay [1] is -8.16%; in assay [2], 0%; in assay [3], 5.89%; with Trypanosoma cruzi, 7.66%; in assay [4], -1.05%; in [5], 9.93%. For the same molecule, the Percent Effect in the assay filed under Homo sapiens was 28.6%; in [6], 5.85%; in assay [7], 14.6%; in assay [8], -2.59%.
As to `CCOC1COC2(CCN(Cc3cccc(F)c3)CC2)C1` (stereo not given), the Percent Effect in assay [1] was -1.34%; in assay [2], 14.3%; in [3], -2.76%; with Trypanosoma cruzi it was -1.13%; in [4], 0.457%; in assay [5] it was 5.75%. For the same molecule, the Percent Effect was 21.4% in the assay listed under Homo sapiens, 2.9% in assay [6], 7.5% in [7] and -7.79% in [8].
Consider `O=c1[nH][nH]cc1-c1ccnc(NCCN2CCCC2)n1`, for which the Percent Effect in assay [1] was 3.78%; in assay [2], 10.7%; in assay [3], -2.82%; with Trypanosoma cruzi, -4.82%; in assay [4], -8.87%; in assay [5], 7.38%. Besides, the Percent Effect in the assay filed under Homo sapiens is 13.2%; in assay [6] it was -4.74%; in [7], -5.13%; in [8] it was -14.5%.
For the molecule `Cc1nc(CNCC2CN(C)CCO2)cs1` (stereo not given), the Percent Effect in assay [1] is -4.87%; in [2], 18.2%; in assay [3], 4.98%; in the assay on Trypanosoma cruzi, 3.73%; in assay [4], -3.89%; in [5], 1.05%. The Percent Effect is -7.33% in the assay filed under Homo sapiens, 1.96% in assay [6], 21.2% in assay [7] and -11.4% in [8].
For `CCNC(=O)[C@@H]1C[C@H](NC(=O)Cc2ccsc2)CN1Cc1ccc(C)o1`, the Percent Effect in assay [1] is -3.95%; in [2], 13.5%; in assay [3], 10.2%; with Trypanosoma cruzi, 9.02%; in assay [4], 14.3%; in assay [5], 20.9%. In addition, the Percent Effect in the assay listed under Homo sapiens stood at 20.3%; in [6], 7.98%; in [7], 21.9%; in [8] it was 80.5%.
Take `c1ccc(-n2ccc(CN3CCCC3Cn3cccn3)n2)cc1` (stereo not given): the Percent Effect in assay [1] was -2.21%; in assay [2], -49.4%; in assay [3], 9.5%; in the assay with Trypanosoma cruzi, -5.97%; in assay [4], -7.17%; in [5] it was 8.25%. The Percent Effect in the assay listed under Homo sapiens was 11.5%; in assay [6], 0%; in assay [7], -11.8%; in [8] it was 3.12%.
For `CN1CCN(CCO)C(=O)C12CCN(Cc1ccsc1)CC2`, the Percent Effect in assay [1] was -2.2%; in assay [2], 9.09%; in assay [3], -2.51%; with Trypanosoma cruzi, -1.88%; in assay [4] it was 1.83%; in assay [5] it was 13.5%. Also, the Percent Effect in the assay listed under Homo sapiens was -2.12%; in assay [6], 3.87%; in [7], 12.5%; in assay [8], -7.99%.
As to `Cc1ccccc1-c1cncc(C2CCN(C(C)C)CC2)n1`, the Percent Effect in assay [1] was -10.1%; in assay [2], 12%; in assay [3] it was 6.88%; in the assay on Trypanosoma cruzi, 3.55%; in assay [4], -1.77%; in [5], 8.37%. Moreover, the Percent Effect is -7.37% in the assay filed under Homo sapiens, 7.41% in [6], 17.5% in assay [7] and -27.9% in [8].
Take `Cc1[nH]nc(CCC(=O)N2CCCC(OCc3cccnc3)C2)c1C` (stereo not given): the Percent Effect in assay [1] was -5.06%; in [2] it was 10.8%; in [3] it was 4.22%; in the assay with Trypanosoma cruzi, 0.679%; in [4] it was -0.35%; in assay [5], 2.91%. Further, the Percent Effect in the assay listed under Homo sapiens was 27.8%; in [6] it was 6.92%; in [7], 17.1%; in assay [8], -1.03%.

The values are drawn from ChEMBL document CHEMBL3988442, “University of Dundee, Small-Polar-MMV Screening Library” (2021).
